The results in this text go back to PubChem BioAssay.

Activity calls are given as the source filed them.

Experiment [1] is described as follows: binders of probe aFSTL3 on microarray, primary screen, stem cell growth factor project, biochemical, small-molecule microarray, fluorescence 635/667 (AID 1064).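 Also: measures binding of the biotinylated anti-FSTL3 antibody to printed compounds.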 Particulars: higher = more signal.
The nature of experiment [2]: binders from COS7 lysate, DM2A8 probe, primary screen, torsin A project, cell lysate, small-molecule microarray, fluorescence 635/667 (AID 1065). The conditions noted are these: higher = more signal, COS7 lysate expressing mutant human TOR1A.
The nature of experiment [3]: binders of probe aFGF2 on microarray, primary screen, stem cell growth factor project, biochemical, small-molecule microarray, fluorescence 635/667 (AID 1067).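 Also: measures binding of biotinylated aFGF2 protein to printed compounds on slides; z-score merges feature fluorescence and signal-to-noise across triplicate slides.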 Particulars: higher = more signal.
Experiment [4] in a line: binders of probe aFGF10 on microarray, primary screen, stem cell growth factor project, biochemical, small-molecule microarray, fluorescence 635/667 (AID 1071).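 Also: score merges 667 nm spot intensity and signal to noise from triplicate slides.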 The conditions noted are these: higher = more signal.
The target of experiment [5] is Neurogenic locus notch homolog protein 2 (Homo sapiens) (UniProt Q04721). Put plainly: Notch2 binders on small-molecule microarrays, primary screen, biochemical, small-molecule microarray, 635 nm fluorescence, stem cell growth factors (AID 1073). Particulars: Notch2 binding, higher = more signal.
For experiment [6], the target named is Pro-neuregulin-1, membrane-bound isoform (Homo sapiens) (UniProt Q02297). Put plainly: NRG1 binders on small-molecule microarrays, primary screen, psychiatric disease protein project, biochemical, small-molecule microarray, fluorescence 635/667 (AID 1075).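 Also: score combines 667 nm spot fluorescence with signal to noise.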 The conditions noted are these: NRG1 binding, 635 nm fluorescence, higher = more signal.
Sequence of Pro-neuregulin-1, membrane-bound isoform (Homo sapiens) (Q02297 whole entry, looked up, the tested form may be a part, canonical isoform): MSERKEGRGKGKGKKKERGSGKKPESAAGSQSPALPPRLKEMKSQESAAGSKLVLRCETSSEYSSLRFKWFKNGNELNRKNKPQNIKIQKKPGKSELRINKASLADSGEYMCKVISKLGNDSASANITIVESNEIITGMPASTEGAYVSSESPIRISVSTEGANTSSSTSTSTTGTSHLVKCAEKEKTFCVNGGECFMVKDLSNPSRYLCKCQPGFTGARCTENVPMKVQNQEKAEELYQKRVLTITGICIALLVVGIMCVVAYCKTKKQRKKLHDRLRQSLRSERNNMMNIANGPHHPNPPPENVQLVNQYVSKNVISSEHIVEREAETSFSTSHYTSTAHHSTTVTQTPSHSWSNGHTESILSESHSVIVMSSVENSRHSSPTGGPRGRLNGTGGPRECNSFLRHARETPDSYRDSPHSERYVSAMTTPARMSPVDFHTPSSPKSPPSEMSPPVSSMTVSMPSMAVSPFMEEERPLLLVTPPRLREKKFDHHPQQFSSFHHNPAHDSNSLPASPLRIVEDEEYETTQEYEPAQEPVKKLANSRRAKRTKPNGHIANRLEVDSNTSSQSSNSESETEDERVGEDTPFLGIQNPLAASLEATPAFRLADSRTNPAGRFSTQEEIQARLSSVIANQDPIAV
In experiment [7] the test system is Neuregulin-1 EGF-like domain. The experiment in a line: binders of neuregulin-1 EGF-like domain, primary screen, biochemical, small-molecule microarray, 635 nm fluorescence (AID 1081).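 Also: binding of the protein to compounds printed on small-molecule microarray slides.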 The conditions noted are these: small-molecule microarray binding, higher = more signal.
Experiment [8] is described as follows: FRG1 promoter luciferase signal modulators, primary screen, FRG1 inhibition for FSHD, cell-based, C2C12 myotubes, firefly/Renilla luciferase, luminescence (AID 1084). The conditions noted are these: higher = more signal, called active from +8 up or from −8 down.
A short description of experiment [9]: binders of probe aFST on microarray, primary screen, stem cell growth factor project, biochemical, small-molecule microarray, fluorescence 635/667 (AID 1086).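 Also: score merges 667 nm fluorescence with signal-to-noise of each printed compound spot.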 Particulars: higher = more signal.
Experiment [10] in a line: binders of probe aHhip on microarray, primary screen, stem cell growth factor project, biochemical, small-molecule microarray, fluorescence 635/667 (AID 1087).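 Also: score merges spot fluorescence at 667nm with spot signal to noise ratio.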 The conditions noted are these: higher = more signal.
Experiment [11] has as its system PRMT1 (protein arginine N-methyltransferase 1). The experiment in a line: PRMT1 binders on small-molecule microarrays, primary screen, biochemical, small-molecule microarray, 635 nm fluorescence (AID 1088).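 Also: binding of Prmt1 protein to compounds spotted on small-molecule microarray slides.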 Particulars: small-molecule microarray binding, higher = more signal.
The nature of experiment [12]: yeast growth modulation, basal conditions, primary screen, YJM789 clinical isolate, OD600, 24 h (AID 1089).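 Also: growth of clinical yeast isolate S. cerevisiae YJM 789 seeded 1000 cells per well; test concentration not given here.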 The conditions noted are these: S. cerevisiae YJM789 growth, higher = more signal, called active from +8 up or from −8 down.
A short description of experiment [13]: fission yeast growth modulation, primary screen, strain 972, OD600, 24 h, no modulator (AID 1090).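 Also: basal condition with compound alone and no growth modifier present; test concentration not given here.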 The conditions noted are these: S. pombe 972 growth, higher = more signal, called active from +8 up or from −8 down.
Experiment [14] can be described thus: S. cerevisiae growth modulation with rapamycin, primary screen, strain BY4716, OD600, 96 h (AID 1091). Also: test concentration not given here. Particulars: higher = more signal, called active from +8 up or from −8 down.
Experiment [15] concerns the target Torsin-1A-interacting protein 2 (Homo sapiens) (UniProt Q8NFQ8). Put plainly: LULL1 binders on small-molecule microarray, primary screen, cell lysate, human LULL1 lysate, 635/667 nm fluorescence (AID 1092).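 Also: probe is lysate of COS7 cells overexpressing human LULL1; score merges per-feature 667 nm fluorescence with signal-to-noise.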 Particulars: hLULL1 lysate binding, 635 nm fluorescence, higher = more signal.
The nature of experiment [16]: E. coli growth modulation, two-sided OD650, primary screen, E. coli filamentation project, strain DRC41, 24 h (AID 1093).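 Also: MC1000 strain lacking acrAB efflux and sulA so SOS filamentation is blocked; test concentration not given here.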 The conditions noted are these: OD650, 24 h, higher = more signal, called active from +8 up or from −8 down.
Experiment [17] is described as follows: small-molecule microarray binders of probe aLefty2, primary screen, biochemical, biotinylated probe, 635/667 nm fluorescence (AID 1094).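 Also: score merges spot fluorescence near 667 nm with spot signal-to-noise ratio.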 Particulars: higher = more signal.
The test system of experiment [18] is Noggin (protein binding on small-molecule microarray). Put plainly: Noggin binders on small-molecule microarray, primary screen, biochemical, 635/667 nm fluorescence (AID 1095).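 Also: score merges 667 nm feature fluorescence with signal to noise over triplicate slides.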 Particulars: 635 nm fluorescence, higher = more signal.
For experiment [19], the target named is Neurogenic locus notch homolog protein 3 (Homo sapiens) (UniProt Q9UM47). The experiment in a line: NOTCH3 binders on small-molecule microarray, primary screen, biochemical, 635/667 nm fluorescence (AID 1096). The conditions noted are these: NOTCH3 binding, 635 nm fluorescence, higher = more signal.
Sequence of Neurogenic locus notch homolog protein 3 (Homo sapiens) (Q9UM47 whole entry, looked up): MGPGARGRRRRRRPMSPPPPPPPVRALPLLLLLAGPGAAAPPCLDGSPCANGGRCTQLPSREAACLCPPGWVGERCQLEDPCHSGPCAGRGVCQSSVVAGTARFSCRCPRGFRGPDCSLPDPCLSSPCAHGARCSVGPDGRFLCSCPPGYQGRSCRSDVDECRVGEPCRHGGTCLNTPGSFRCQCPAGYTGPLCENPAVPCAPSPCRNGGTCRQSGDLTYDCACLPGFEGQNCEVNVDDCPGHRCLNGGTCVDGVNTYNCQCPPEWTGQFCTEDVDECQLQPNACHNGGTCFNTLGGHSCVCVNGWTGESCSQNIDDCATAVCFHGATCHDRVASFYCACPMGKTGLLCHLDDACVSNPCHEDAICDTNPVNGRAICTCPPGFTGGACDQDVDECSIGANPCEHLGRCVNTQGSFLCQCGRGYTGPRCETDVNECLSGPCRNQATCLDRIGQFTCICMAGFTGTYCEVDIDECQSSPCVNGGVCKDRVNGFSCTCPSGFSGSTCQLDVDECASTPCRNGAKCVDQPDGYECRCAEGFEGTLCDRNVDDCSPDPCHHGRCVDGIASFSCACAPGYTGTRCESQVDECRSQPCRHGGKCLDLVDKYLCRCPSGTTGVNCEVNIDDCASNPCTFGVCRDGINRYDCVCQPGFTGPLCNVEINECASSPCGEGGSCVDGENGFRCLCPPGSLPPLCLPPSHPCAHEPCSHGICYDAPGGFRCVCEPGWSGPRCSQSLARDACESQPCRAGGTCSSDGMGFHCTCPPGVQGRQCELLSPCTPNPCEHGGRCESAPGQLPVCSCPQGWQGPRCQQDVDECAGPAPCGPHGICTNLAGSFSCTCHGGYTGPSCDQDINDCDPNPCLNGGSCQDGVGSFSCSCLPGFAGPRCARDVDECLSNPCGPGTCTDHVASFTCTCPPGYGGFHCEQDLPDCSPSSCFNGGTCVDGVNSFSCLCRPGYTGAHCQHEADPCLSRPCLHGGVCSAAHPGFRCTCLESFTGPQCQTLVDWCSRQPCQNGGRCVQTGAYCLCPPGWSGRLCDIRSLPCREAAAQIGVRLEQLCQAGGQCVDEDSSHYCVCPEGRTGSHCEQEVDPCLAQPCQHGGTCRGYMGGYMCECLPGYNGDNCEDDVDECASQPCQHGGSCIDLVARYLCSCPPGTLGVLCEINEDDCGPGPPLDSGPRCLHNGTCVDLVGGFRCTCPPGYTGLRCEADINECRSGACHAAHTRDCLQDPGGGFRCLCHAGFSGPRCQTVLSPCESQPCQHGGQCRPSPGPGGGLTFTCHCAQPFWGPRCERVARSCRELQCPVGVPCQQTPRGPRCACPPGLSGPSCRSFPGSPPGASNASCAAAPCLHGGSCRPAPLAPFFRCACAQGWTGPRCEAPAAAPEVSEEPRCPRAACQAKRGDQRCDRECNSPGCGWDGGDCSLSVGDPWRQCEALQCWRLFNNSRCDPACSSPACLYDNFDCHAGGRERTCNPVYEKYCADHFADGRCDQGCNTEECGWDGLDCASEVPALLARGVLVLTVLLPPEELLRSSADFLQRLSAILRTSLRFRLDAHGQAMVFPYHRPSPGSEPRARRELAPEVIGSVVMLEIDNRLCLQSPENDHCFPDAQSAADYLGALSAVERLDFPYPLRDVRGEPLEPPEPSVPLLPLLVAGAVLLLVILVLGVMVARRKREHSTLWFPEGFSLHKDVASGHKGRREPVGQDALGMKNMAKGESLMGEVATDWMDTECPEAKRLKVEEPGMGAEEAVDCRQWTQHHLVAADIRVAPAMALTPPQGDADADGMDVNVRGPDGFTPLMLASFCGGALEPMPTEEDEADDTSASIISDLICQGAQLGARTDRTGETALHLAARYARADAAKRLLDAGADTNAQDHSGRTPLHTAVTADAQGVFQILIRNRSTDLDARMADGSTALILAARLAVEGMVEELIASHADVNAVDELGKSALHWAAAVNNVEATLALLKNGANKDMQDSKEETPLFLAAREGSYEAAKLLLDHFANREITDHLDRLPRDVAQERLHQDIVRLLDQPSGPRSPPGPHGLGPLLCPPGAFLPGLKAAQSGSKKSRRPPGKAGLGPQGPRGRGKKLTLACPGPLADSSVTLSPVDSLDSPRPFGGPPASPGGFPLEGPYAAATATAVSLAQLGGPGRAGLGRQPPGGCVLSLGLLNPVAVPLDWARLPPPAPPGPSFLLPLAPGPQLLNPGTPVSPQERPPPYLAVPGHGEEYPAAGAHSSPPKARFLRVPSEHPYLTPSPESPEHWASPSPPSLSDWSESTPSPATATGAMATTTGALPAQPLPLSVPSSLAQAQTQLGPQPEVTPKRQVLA
Experiment [20] can be described thus: small-molecule microarray binders of probe aEGFR, primary screen, biochemical, biotinylated probe, 635/667 nm fluorescence (AID 1097).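 Also: probe is a biotinylated anti-EGFR antibody binding compounds printed on slides; score combines fluorescence near 667 nm and signal to noise of each spot.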 The conditions noted are these: higher = more signal.

Sequence of Torsin-1A-interacting protein 2 (Homo sapiens) (Q8NFQ8 whole entry, looked up): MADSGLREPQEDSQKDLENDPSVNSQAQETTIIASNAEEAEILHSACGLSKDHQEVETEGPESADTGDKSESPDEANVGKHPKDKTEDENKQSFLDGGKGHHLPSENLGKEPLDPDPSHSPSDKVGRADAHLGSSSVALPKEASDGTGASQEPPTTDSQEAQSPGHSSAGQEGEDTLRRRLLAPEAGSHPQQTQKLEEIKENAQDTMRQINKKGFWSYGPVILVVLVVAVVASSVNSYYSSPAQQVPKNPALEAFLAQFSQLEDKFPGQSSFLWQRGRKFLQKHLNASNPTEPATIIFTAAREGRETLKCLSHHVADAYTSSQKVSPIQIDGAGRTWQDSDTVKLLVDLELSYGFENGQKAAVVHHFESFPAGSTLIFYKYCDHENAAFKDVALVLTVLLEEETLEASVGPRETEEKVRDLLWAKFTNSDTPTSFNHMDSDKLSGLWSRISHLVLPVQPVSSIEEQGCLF

Consider `CC1CC/C=C\[C@H]2OC34C=CCN(Cn5nnc6ccccc65)C(=O)[C@H]3N(CCCO)C(=O)[C@@H]4C2C(=O)O1` (stereo not given in full), for which the composite z-score in [1] is 0.536; in [2], -1.14; in [3], -0.0973; in experiment [4], -0.988; in experiment [5], -0.955; in [6] it was 1.38. The composite z-score is 1.57 in experiment [7]; -0.474 in experiment [9]; -0.196 in experiment [10]; -0.749 in experiment [11]; 0.389 in experiment [15]; -0.0499 in [17]. Moreover, the composite z-score in experiment [18] is -0.511; in experiment [19], 0.0174; in experiment [20], -0.192. Moreover, the z-score in [8] is -0.275 (inactive); in experiment [12], 0.175 (inactive); in [13], -0.463 (inactive); in experiment [14], 0.203 (inactive); in [16], 1.82 (inactive).

Consider `[N-]=[N+]=NCc1ccccc1[C@H]1OC(c2ccc(OCCCO)cc2)=N[C@@]1(Cc1ccccc1)C(=O)NCC(O)CO` (stereo not given in full), for which the composite z-score in [1] was 0.835; in experiment [2] it was 0.768; in experiment [3], -0.127; in [4], 0.407; in experiment [5], 0.641; in [6], 1.65. For the same compound, the composite z-score is 0.565 in experiment [7]; 0.1 in experiment [9]; -0.146 in experiment [10]; 1.25 in [11]; 3.5 in [15]; 0.102 in experiment [17]. Also, the composite z-score in experiment [18] is -0.116; in experiment [19] it was -0.046; in [20], 0.0073. Besides, the z-score in experiment [8] is -0.0633 (inactive); in [12] it was -0.286 (inactive); in experiment [13] it was 0.669 (inactive); in experiment [14] it was -1.22 (inactive); in experiment [16] it was 0.203 (inactive).

With `COC(=O)[C@@]1(Cc2ccccc2)[C@H]2c3cc(C(=O)N(C)C)n(Cc4cc(F)c(F)c(F)c4)c3C[C@H]2CN1C(=O)c1ccccc1`, the composite z-score in experiment [1] was 0.683; in experiment [2], -0.166; in experiment [3] it was 0.117; in experiment [4], 1.23; in experiment [5] it was 1.68; in experiment [6], 2.02. The composite z-score came to 1.16 in experiment [7]; 0.437 in experiment [9]; 0.776 in experiment [10]; 0.664 in experiment [11]; 3.22 in [15]; 0.461 in experiment [17]. Moreover, the results for the composite z-score in [18], in experiment [19] and in [20] were 0.137, 1.04 and 0.218, respectively. Also, the z-score was 1.47 (inactive) in experiment [8]; 0.103 (inactive) in experiment [12]; 1.52 (inactive) in experiment [13]; 0.405 (inactive) in experiment [14]; -0.832 (inactive) in experiment [16].

`COc1ccc([Si](C)(C)[C@H]2[C@H](CC(=O)N3CCC[C@H]3CO)O[C@@]3(C(=O)N(c4ccccc4)c4ccccc43)[C@@H]2C)cc1`: the composite z-score was -0.371 in [1]; 0.509 in experiment [2]; -0.17 in experiment [3]; 0.134 in [4]; -0.568 in experiment [5]; 0.0644 in experiment [6]. The composite z-score in experiment [7] is 1.05; in experiment [9], 0.0963; in experiment [10], -0.261; in experiment [11], 0.258; in [15], 0.958; in [17] it was -0.0651. Further, the values for the composite z-score in experiment [18], in [19] and in [20] were 0.285, 0.125 and -0.15, respectively. Moreover, the z-score in experiment [8] is -1.74 (inactive); in experiment [12], -1.85 (inactive); in [13], -0.841 (inactive); in [14], -1.27 (inactive); in [16], 2.45 (inactive).

In the case of `O=C1c2ccccc2[C@](Cc2ccccc2I)(C(=O)O)[C@H](c2ccc(CO)cc2)N1Cc1ccccc1C(F)(F)F`, the composite z-score was -0.897 in experiment [1]; 0.17 in [2]; -0.21 in experiment [3]; -0.278 in [4]; 0.304 in [5]; 1.62 in experiment [6]. Also, the composite z-score is 1.26 in [7]; -0.0423 in [9]; -0.312 in experiment [10]; 1.12 in experiment [11]; 3.14 in experiment [15]; -0.243 in experiment [17]. In addition, the composite z-score in experiment [18] is 0.033; in experiment [19], 0.263; in experiment [20], -0.379. Further, the z-score in [8] was -0.524 (inactive); in [12], 0.817 (inactive); in experiment [13] it was 0.0662 (inactive); in experiment [14], 0.0262 (inactive); in [16], -0.255 (inactive).
